Assay results as given in the OligoGym collection.

target: ZSCAN21; assay: pooled miR-30 sensor sort-seq; sequence = guide strand; conditions: shRNA
Further: reference of the scale not given here.

Sequence	sensor-assay potency score (higher = more potent)
TTCGTTACACTGATAAGGCTTC	0.478
TGATACAAACTCTATCACCGGA	0.695
TGGATCTTGAGCGAACTCCTGC	-0.804
TAGACTGGATACACGTCTGTTT	-0.362
TTAACTAGACTGGATACACGTC	-0.514

target: ZSCAN2; assay: as above; conditions: shRNA

Sequence	sensor-assay potency score (higher = more potent)
TTGTAACTAAAGCTTTCGCCGC	-0.979
TAGTATACAAAAGCTACCCGAC	-0.627
TATCTCAAAATCACTGTCCTGA	0.962
TTAGATTGGAGTTGTAACTAAA	-0.577
TTCATTCTCAAACATGTCTTGA	-0.592
TAAAGCTTTTTCCACATTCATC	-1.45
TACAGCACTGTCCTGAAGGGTC	-0.556
TTTCCGAGAATATCTTACGTGA	-0.583
TTCACTGTCCTGAAGGGTCTGG	0.109
TTGAGGAGGTTGGAGCTCCAGC	-0.932
TTGTAGTATTTCTCTCCTGTGT	-0.38
TAAAATTTGAACCATCACTAAA	-1.38

target: ZSWIM5; assay: as above; conditions: shRNA

Sequence	sensor-assay potency score (higher = more potent)
TAGTGAATACTGTTCGTCTTGG	-0.686
TTCTGTAGCACAGGTCACCAAC	-1.2
TTGAGGTTGTCGATGAACTGGG	-0.0434
TAGTCTTTCACTTTCCCGCTGG	0.269
TAGAATATGTCCTTGTTCCCAC	-0.0166
TTAAAGAGTAGTCTTTCACTTT	-0.123
TTGCACTAGCTCATCGTCCAGC	-0.629
TAGCAATCTTGAATGCATCTTG	0.435
TTGAGTTGAGTTGCTTTCCAGA	-0.443
TTTGTCAGTGGACATGAGCTTT	-0.796
TTGTCTGTCATGTTTGTTCCTT	-0.0787
TAGCTCATCGTCCAGCTGCAGC	-1.21

target: ZZEF1; assay: as above; conditions: shRNA

Sequence	sensor-assay potency score (higher = more potent)
TTAGTGTTTTATACAATCCTTT	-0.602
TTGAGGAGCAGGTTCTGTCTGA	-0.0904
TTAATCTGGACATAGAGCTGAC	-0.316
TTGAGAAATCTGTAGATCCTGG	0.26
TTTAACAGGTCACAGTAGCGAG	-1.06
TTCTTGTTTTAGTATCTCCATG	-1.42
TAGCACTTTGCTACTGACTTGA	0.394
TTTCTTTTGAACTTATGCCCGT	-0.351
TTATAGGCAAACACCAACCCAC	-0.586
TTAACCTCCTTACTATTCCGGT	-0.49
TTCAGCTGCAGGTAGCACCAGG	-0.559
